In PubChem BioAssay (EPA / NIEHS) one finds outcome and AC50 data, which are given here for 28 compounds.

Results filed as inconclusive are left out. Calls of active or inactive are those of the source. How the source made its calls, unless noted: active means hit-call score of the fitted dose curve at least 0.9, where 1 is the maximum; inactive means score below 0.9.

Read-out in one experiment: not listed separately
The experiment is described as follows: BSK_3C_TissueFactor: BioMAP Diversity Plus: 3C Assay for Tissue Factor Biomarker Activity (AID 2282997). The following applies: BioMAP 3C HUVEC, tissue factor biomarker readout; actives raise or lower the signal. In outline: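 HUVEC, 3C system, 24 h post-dose; Tissue Factor by ELISA; bidirectional fit vs DMSO baseline.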
Consider `CC(O)CCO` (stereo not drawn), for which the outcome was inactive.
As for `COC(=O)Nc1nc2ccccc2[nH]1`, the result was inactive.
The same measure, in the same setting: the result for `OCCCBr` reads “inactive”; that for `Nc1cc(Cl)cc(C(=O)O)c1Cl`, “inactive”; that for `O=Cc1ccco1`, “inactive”.
Consider `CC(C)(C)OOC(=O)c1ccccc1`, for which the result was inactive.
The same measure, in the same setting: the result for `Cc1ccc(N=C=O)cc1N=C=O` reads “inactive”; that for `[O-][Cl+]O`, “inactive”; that for `CS(=O)(=O)NC(=O)c1cc(Oc2ccc(C(F)(F)F)cc2Cl)ccc1[N+](=O)[O-]`, “inactive”.
For the compound `CCN(CC)N=O`, the result was inactive.
On the same count and under the same terms, the result for `CCN(CC)CCO` reads “inactive”; that for `C1=Cc2cccc3cccc1c23`, “inactive”; that for `OCCOCCO`, “inactive”.

Read-out in a further experiment: not listed separately
Nature of the experiment: BSK_3C_uPAR: BioMAP Diversity Plus: 3C Assay for Urokinase-type plasminogen activator receptor (uPAR) Biomarker Activity (AID 2282998). The following applies: BioMAP 3C HUVEC, uPAR biomarker ELISA; actives raise or lower the signal. In outline: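 Dose primary human umbilical vein endothelial cells, incubate 24 h, measure cell-surface uPAR by ELISA, then fit the signal in both directions against the DMSO negative control.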
Turning to `COc1cc(C=O)cc2c1[C@H](COC(N)=O)[C@]1(OC(C)=O)ON2C[C@H]2[C@@H]1N2C(C)=O`, the concentration at half-maximal activity (AC50) is 11.6 µM (active).
Consider `Cc1ccc(N)c(N)c1`, for which the outcome was inactive.
With `ClC1=C(Cl)[C@]2(Cl)[C@H]3[C@H]([C@@H]4C=C[C@H]3C4)[C@@]1(Cl)C2(Cl)Cl`, the half-maximal activity concentration (AC50) was 16.1 µM (active).
`OCCCBr`: the outcome was inactive.
For `Cc1ccc(N=C=O)cc1N=C=O`, the result was inactive.
Turning to `COC(=O)c1ccccc1N`, the result was inactive.
For the compound `[O-][Cl+]O`, the outcome was inactive.
Still for that read-out and setting: the result for `CCOc1cccc(C2(N3CCN(c4ccccc4)CC3)CCC(C)CC2)c1` (stereo not drawn) reads “inactive”.
Same read-out and setting: the result for `CCN(CC)CCO` reads “inactive”.
The same measure, in the same setting: the result for `C1=Cc2cccc3cccc1c23` reads “inactive”; that for `Clc1ccc(Cl)c(Cl)c1`, “inactive”.

Read-out in another experiment: not listed separately
Nature of the experiment: BSK_3C_VCAM1: BioMAP Diversity Plus: 3C Assay for Vascular cell adhesion molecule 1 (VCAM1) Biomarker Activity (AID 2282999). The following applies: BioMAP 3C HUVEC, VCAM1 ELISA, cytokine-stimulated; actives raise or lower the signal. In outline: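 Vascular primary endothelium (human umbilical vein) was exposed to chemicals and assayed 24 h later. VCAM-1 levels came from ELISA, with DMSO serving as baseline for bidirectional fitting.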
Background: In an ELISA, binding on a coated surface is turned into a signal by an enzyme label.
For `c1ccc2c(c1)-c1cccc3cccc-2c13`, the outcome was inactive.
The same measure, in the same setting: the result for `Cc1ccc([N+](=O)[O-])cc1` reads “inactive”; that for `N#CC(Br)(Br)C(N)=O`, “inactive”.
The same measure, in the same setting: the result for `CC(C)(C)OOC(C)(C)CCC(C)(C)OOC(C)(C)C` reads “inactive”.
With `O=C1CCCO1`, the result was inactive.
`CCCCC(CC)COC(=O)c1ccc(C(=O)OCC(CC)CCCC)c(C(=O)OCC(CC)CCCC)c1` (stereo not drawn): the outcome was inactive.
As to `COc1cc(C=O)cc2c1[C@H](COC(N)=O)[C@]1(OC(C)=O)ON2C[C@H]2[C@@H]1N2C(C)=O`, the concentration at half-maximal activity (AC50) was 22.1 µM (active).
As to `CC(O)CCO` (stereo not drawn), the outcome was inactive.
The same measure, in the same setting: the result for `COC(=O)Nc1nc2ccccc2[nH]1` reads “inactive”.
On to `Cc1ccc(N)c(N)c1`, for which the half-maximal activity concentration (AC50) was 5.57 µM (active).
Same read-out and setting: the result for `ClC1=C(Cl)[C@]2(Cl)[C@H]3[C@H]([C@@H]4C=C[C@H]3C4)[C@@]1(Cl)C2(Cl)Cl` reads 28.7 µM (active).
Take `OCCCBr`: the result was inactive.
Same read-out and setting: the result for `Nc1cc(Cl)cc(C(=O)O)c1Cl` reads “inactive”; that for `O=Cc1ccco1`, “inactive”.
Same read-out and setting: the result for `CC(C)(C)OOC(=O)c1ccccc1` reads “inactive”.
For the compound `Cc1ccc(N=C=O)cc1N=C=O`, the result was inactive.
Consider `COC(=O)c1ccccc1N`, for which the outcome was inactive.
In the case of `[O-][Cl+]O`, the outcome was inactive.
The same measure, in the same setting: the result for `CCOc1cccc(C2(N3CCN(c4ccccc4)CC3)CCC(C)CC2)c1` (stereo not drawn) reads “inactive”; that for `CCC12COCN1COC2`, “inactive”; that for `C[N+](C)(C)CC1CO1` (stereo not drawn), “inactive”.
With `Cc1ccc(N)cc1`, the result was inactive.
Same read-out and setting: the result for `CS(=O)(=O)NC(=O)c1cc(Oc2ccc(C(F)(F)F)cc2Cl)ccc1[N+](=O)[O-]` reads “inactive”.
Still for that read-out and setting: the result for `CCN(CC)N=O` reads “inactive”; that for `CCN(CC)CCO`, “inactive”; that for `C1=Cc2cccc3cccc1c23`, “inactive”.
In the case of `OCCOCCO`, the outcome was inactive.
As to `Clc1ccc(Cl)c(Cl)c1`, the outcome was inactive.

Read-out in another experiment: not listed separately
The experiment is described as follows: BSK_4H_Eotaxin3: BioMAP Diversity Plus: 4H Assay for Eotaxin 3 Biomarker Activity (AID 2283000).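 On outcome: CCL26 protein level quantified by ELISA in parallel with SRB cytotoxicity check.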 The settings on record: primary human endothelial cells (HUVEC); actives raise or lower the signal. In outline:
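Readout is Eotaxin-3 (CCL26) level by ELISA in primary human umbilical vein endothelial cells harvested 24 h after chemical exposure; activity fitted in both directions against DMSO control.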
For the compound `c1ccc2c(c1)-c1cccc3cccc-2c13`, the outcome was inactive.
For `Cc1ccc([N+](=O)[O-])cc1`, the result was inactive.
`N#CC(Br)(Br)C(N)=O`: the outcome was inactive.
For `CC(C)(C)OOC(C)(C)CCC(C)(C)OOC(C)(C)C`, the outcome was inactive.
On the same count and under the same terms, the result for `O=C1CCCO1` reads “inactive”.
Same read-out and setting: the result for `CCCCC(CC)COC(=O)c1ccc(C(=O)OCC(CC)CCCC)c(C(=O)OCC(CC)CCCC)c1` (stereo not drawn) reads “inactive”.
On to `COc1cc(C=O)cc2c1[C@H](COC(N)=O)[C@]1(OC(C)=O)ON2C[C@H]2[C@@H]1N2C(C)=O`, for which the AC50 was 6.01 µM (active).
With `CC(O)CCO` (stereo not drawn), the result was inactive.
Consider `COC(=O)Nc1nc2ccccc2[nH]1`, for which the AC50 was 20 µM (active).
For `Cc1ccc(N)c(N)c1`, the outcome was inactive.
Regarding `ClC1=C(Cl)[C@]2(Cl)[C@H]3[C@H]([C@@H]4C=C[C@H]3C4)[C@@]1(Cl)C2(Cl)Cl`, the AC50 is 34.1 µM (active).
On to `OCCCBr`, for which the outcome was inactive.
With `Nc1cc(Cl)cc(C(=O)O)c1Cl`, the result was inactive.
With `O=Cc1ccco1`, the outcome was inactive.
Take `CC(C)(C)OOC(=O)c1ccccc1`: the result was inactive.
Same read-out and setting: the result for `Cc1ccc(N=C=O)cc1N=C=O` reads “inactive”.
Same read-out and setting: the result for `COC(=O)c1ccccc1N` reads “inactive”; that for `[O-][Cl+]O`, “inactive”.
The same measure, in the same setting: the result for `CCOc1cccc(C2(N3CCN(c4ccccc4)CC3)CCC(C)CC2)c1` (stereo not drawn) reads “inactive”; that for `CCC12COCN1COC2`, “inactive”.
`C[N+](C)(C)CC1CO1` (stereo not drawn): the result was inactive.
For `Cc1ccc(N)cc1`, the outcome was inactive.
Regarding `CS(=O)(=O)NC(=O)c1cc(Oc2ccc(C(F)(F)F)cc2Cl)ccc1[N+](=O)[O-]`, the outcome was inactive.
With `CCN(CC)N=O`, the result was inactive.
Same read-out and setting: the result for `CCN(CC)CCO` reads “inactive”.
Still for that read-out and setting: the result for `C1=Cc2cccc3cccc1c23` reads “inactive”; that for `OCCOCCO`, “inactive”; that for `Clc1ccc(Cl)c(Cl)c1`, “inactive”.

A further experiment deals with human Peroxisome Proliferator-activated Receptor alpha (PPARa), PPARA (gene 5465) (UniProt Q07869). Nature of the experiment: ATG_PPARa_TRANS: Attagene TRANS-FACTORIAL HepG2 Assay for human Peroxisome Proliferator-activated Receptor alpha (PPARa) (AID 2283001; active means hit-call score of the fitted dose curve at least 0.9, where 1 is the maximum).
Chain of human Peroxisome Proliferator-activated Receptor alpha (PPARa), PPARA (gene 5465) (Q07869 whole entry, looked up): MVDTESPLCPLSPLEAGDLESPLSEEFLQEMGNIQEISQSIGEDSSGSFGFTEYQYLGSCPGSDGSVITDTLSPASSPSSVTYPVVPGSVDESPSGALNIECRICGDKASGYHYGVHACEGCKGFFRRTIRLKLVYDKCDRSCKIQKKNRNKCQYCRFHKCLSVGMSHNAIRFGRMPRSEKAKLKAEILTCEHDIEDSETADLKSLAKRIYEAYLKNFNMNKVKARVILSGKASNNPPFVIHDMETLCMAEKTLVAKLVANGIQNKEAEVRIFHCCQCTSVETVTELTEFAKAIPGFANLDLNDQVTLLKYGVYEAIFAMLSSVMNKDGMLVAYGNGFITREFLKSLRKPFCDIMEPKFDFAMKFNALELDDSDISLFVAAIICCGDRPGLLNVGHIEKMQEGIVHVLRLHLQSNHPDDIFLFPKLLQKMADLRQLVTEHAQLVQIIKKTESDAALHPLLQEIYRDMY
Conditions: not given
In outline: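 Cells (HepG2) are transfected with multiple reporter transcription units, exposed to chemical for 24 h, then total RNA is reverse-transcribed and amplified. Labelled products are quantified by capillary electrophoresis; induction is referenced to DMSO.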
With `c1ccc2c(c1)-c1cccc3cccc-2c13`, the compound was called inactive.
Turning to `O=C1CCCO1`, the compound was called inactive.
In the case of `COc1cc(C=O)cc2c1[C@H](COC(N)=O)[C@]1(OC(C)=O)ON2C[C@H]2[C@@H]1N2C(C)=O`, the call was inactive.
The same measure, in the same setting: the result for `COC(=O)Nc1nc2ccccc2[nH]1` reads “inactive”; that for `Cc1ccc(N)c(N)c1`, “inactive”; that for `ClC1=C(Cl)[C@]2(Cl)[C@H]3[C@H]([C@@H]4C=C[C@H]3C4)[C@@]1(Cl)C2(Cl)Cl`, “inactive”.
The same measure, in the same setting: the result for `Nc1cc(Cl)cc(C(=O)O)c1Cl` reads “inactive”; that for `O=Cc1ccco1`, “inactive”.
The same measure, in the same setting: the result for `CC(C)(C)OOC(=O)c1ccccc1` reads “inactive”; that for `CCOc1cccc(C2(N3CCN(c4ccccc4)CC3)CCC(C)CC2)c1` (stereo not drawn), “inactive”.
As for `CCC12COCN1COC2`, the outcome was inactive.
With `Cc1ccc(N)cc1`, the compound was called inactive.
The same measure, in the same setting: the result for `CS(=O)(=O)NC(=O)c1cc(Oc2ccc(C(F)(F)F)cc2Cl)ccc1[N+](=O)[O-]` reads “inactive”.

The term AC50 denotes the concentration at which the activity in the assay is half-maximal.
